# Only some compounds are listed: those with a hit (about 21% of all), similar ones and a draw of the others.
# FBPA Giardia inh – qHTS Assay for Inhibitors of Fructose-1,6-bisphosphate Aldolase from Giardia Lamblia; A8B2U2; purified Giardia FBPA; Potency, µM (doses to about 59.6 µM), for inactives: at the highest dose activity, negative = inhibition, most hits filed as inhibitors; 290,000 compounds, 0.71% hits; also: potency is read from the fitted curve at half-maximal effect; % is scaled to controls: 0 for no effect and ±100 for the full control effect; nearly all actives have a fitted effect of over 55% in size
# Target sequence (A8B2U2 whole entry, looked up): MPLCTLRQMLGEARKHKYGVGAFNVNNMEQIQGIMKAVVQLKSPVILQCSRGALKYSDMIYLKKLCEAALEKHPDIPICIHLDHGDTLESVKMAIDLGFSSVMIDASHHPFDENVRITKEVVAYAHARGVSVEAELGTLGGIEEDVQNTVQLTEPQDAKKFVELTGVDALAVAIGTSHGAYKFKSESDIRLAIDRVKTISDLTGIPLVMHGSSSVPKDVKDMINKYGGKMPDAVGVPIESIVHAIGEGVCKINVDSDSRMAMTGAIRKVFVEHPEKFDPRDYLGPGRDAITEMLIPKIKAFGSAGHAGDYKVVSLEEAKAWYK
#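 Giardia FBPA (40 nM reagent) was preincubated 10 min at RT with compound (up to 57.5 uM final), then substrate plus GAPDH/TPI/NAD/arsenate coupling system with diaphorase/resazurin was added; resorufin fluorescence (525/598 nm) was read after 20 min.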
# Shiga inhibitor – A qHTS for Small Molecule Inhibitors of Shiga Toxin | Vero cells, Shiga toxin protein synthesis inhibition reporter | AID 2315, 2010 | inhibition, % at 38.7 µM | 290,000 compounds, 9.2% hits; in the data active = inhibition mostly above about 28%, no sharp cut-off; inactive = mostly below about 43%; also: 0% is about no effect
# Pf growth 48h – Primary qHTS for delayed death inhibitors of the malarial parasite plastid, 48 hour incubation. P. falciparum luciferase growth in erythrocytes, 48 h. Potency, µM (series often up to 28.7 µM), inactives show top-dose activity change, negative = inhibition, most hits filed as inhibitors. 310,000 compounds, 5.9% hits; also: potency is read from the fitted curve at half-maximal effect; % is scaled to controls: 0 for no effect and ±100 for the full control effect
#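 Here the parasites carry a stable luciferase gene and grow inside erythrocytes in Albumax-based RPMI medium with compound for one erythrocytic cycle. Activity is scored as loss of luminescent signal.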
# Cycloheximide cs – Cycloheximide Counterscreen for Small Molecule Inhibitors of Shiga Toxin | max response, % | cell reporter, cycloheximide protein synthesis inhibition counterscreen | 300,000 compounds, 12% hits | AID 2314, 2010; in the data active = max response mostly above about 13%, no sharp cut-off; inactive = mostly below about 14%; also: read at 38.3 µM for the half of the compounds with a filed dose; 0% is about no effect
# NS1 function inh – qHTS Assay for Inhibitors of Influenza NS1 Protein Function. Potency, µM (titrated, usually from 46.1 µM), without a hit: top-dose activity, positive = more growth. 270,000 compounds, 0.4% hits. AID 2326, 2010; calls by dose curve; also: potency is read from the fitted curve at half-maximal effect; actives are rising curves; nearly all actives have a fitted effect of over 50% in size
#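 Read-out: OD600 growth recovery of NS1-expressing budding yeast. Cells grown overnight at 30C in -URA glucose medium, washed, resuspended and diluted 1:100 in 2% galactose assay medium, pH 6.0. Same strain lacking NS1 served as positive control.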
# Pf growth 96h – Primary qHTS for delayed death inhibitors of the malarial parasite plastid, 96 hour incubation. P. falciparum luciferase reporter growth, 96 h. Potency, µM (series often up to 28.7 µM), for the others: at the highest dose activity change, negative = inhibition, most hits filed as inhibitors. 320,000 compounds, 6.9% hits; also: potency is read from the fitted curve at half-maximal effect; % is scaled to controls: 0 for no effect and ±100 for the full control effect
#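 P. falciparum expressing integrated firefly luciferase grown in erythrocytes (2% hematocrit, 0.05% parasitemia final) with compounds for 96 hours at 37 C, 5% CO2. Growth inhibition read as loss of luminescence after adding luciferase detection reagent.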
# Starred values were filed as active, the others as inactive; ? = inconclusive; . = not tested or not shown; [ ] = another dose, or the depositor's remark. Unless noted, calls follow the shape of the dose curve; as a rule, active = well fitted curve in the direction sought with a large enough effect; inconclusive = small, poorly fitted or top-dose-only effect, or another doubt; inactive = no such curve, though single readings can be large; an effect the other way counts as inactive or inconclusive.
SMILES,FBPA Giardia inh,Shiga inhibitor,Pf growth 48h,Cycloheximide cs,NS1 function inh,Pf growth 96h
O=C(Nc1ccc(-c2noc(CCc3ccccc3)n2)cc1)c1ccco1,-14.1%,84.9*,?,57.6*,-87.7%,?
O=C(CCC(=O)Nc1ccc(Br)cc1)N/N=C/c1ccc(O)cc1,-7.2%,-8.5,17.3%,-2.9,?,?
c1cncc(-c2nc(-c3ccc4c(c3)OCCO4)cs2)c1,3.5%,128.3*,-5.0%,63.0*,-68.2%,-65.8%
CC(=O)NC(=S)Nc1ccc2oc(-c3cc(F)c(F)cc3Cl)nc2c1,-0.2%,52.7,170.5%,24.0*,1.9%,176.5%
O=C(c1cc(-c2ccco2)on1)N1CCc2ccccc2C1,-1.0%,35.7,15.8%,8.6,-5.8%,.
Cc1sc2ncn(CC(=O)N3CCN(c4ccccc4)CC3)c(=O)c2c1S(=O)(=O)N1CCOCC1,2.5%,-22.9,-2.3%,-5.4,5.6%,?
O=C1C(=O)N(CCCO)C(c2ccc(Br)cc2)/C1=C(\O)c1ccc(Br)cc1 (stereo not given),-7.6%,-6.6,0.0%,-1.9,25.0%,6.3%
O=C(/C=C/c1cccc([N+](=O)[O-])c1)NCc1ccco1,-4.4%,0.2,19.5%,-3.7,-2.9%,?
Nc1c(C(=O)NCc2ccco2)nnn1-c1ccccc1,1.9%,71.4*,240.5%,41.9*,0.7%,13.4%
O=C(Nc1ccc(Cl)cc1)c1cncs1,9.0%,8.1,37.4%,-2.1,-2.4%,-5.7%
CCNC(=O)Nc1nc2ccccc2s1,-4.5%,59.9*,183.9%,43.7*,.,296.3%
Cn1c2ccccc2c2nnc(SCC(N)=O)nc21,6.3%,-4.7,32.1%,-3.9,5.0%,0.7%
COc1ccc(N(C(=O)CNS(=O)(=O)c2ccccc2)C(C(=O)NCc2ccco2)C(C)C)cc1 (stereo not given),-0.3%,3.9,-12.3%,0.4,?,-22.2%
CCC(CC)(CC(=O)Nc1cccc(/C=C/c2nc(C3CCC3)cs2)c1)C(=O)O,0.1%,.,?,.,.,?
CN(C(=O)c1ccc(NC(=O)Cc2cccc(NC(=O)C3CCN(C(=O)CCc4ccccc4)CC3)c2)cc1)C1CCCC1,.,.,9.28µM*,.,.,1.85µM*
O=C(N/N=C/c1ccccn1)c1ccc(Cl)c(Cl)c1,-8.2%,68.9*,14.7µM*,43.9*,-100.6%,?
CC(C)[C@H](N=Cc1ccccc1O)C(=O)O,.,.,.,.,0.0%,.
O=C(COc1cccc2c1CCN(Cc1ccc(Br)cc1)C2=O)NCc1ccco1,-0.6%,64.7,?,29.4*,-4.1%,?
Nc1c(C(=O)NCc2ccco2)nnn1CC(=O)Nc1ccc2c(c1)OCO2,-1.7%,-10.7,11.7µM*,-3.9,.,?
CCc1ccc(N(CC(=O)NC2CCCCC2)C(=O)CCC(=O)Nc2ccccn2)cc1,1.4%,-7.6,-18.8%,-2.9,2.1%,?
C=CCNC(=O)C1CCN(c2cc(C)nc(-c3ccccc3)n2)CC1,1.2%,-9.8,?,-2.7,-1.6%,-7.6%
CC(=O)N1CCc2cc(S(=O)(=O)NC(Cc3ccccc3)C(=O)O)ccc21 (stereo not given),.,6.3,15.5%,-0.9,-2.9%,16.5µM*
CNC(=O)C(=O)NCCC1CCCCN1S(=O)(=O)c1cccs1 (stereo not given),.,.,13.3%,.,.,1.9%
CC(C)CN1CCN(Cc2cc3ccccc3[nH]2)CC1CCO (stereo not given),12.9%,-10.3,?,-2.9,15.1%,?
OCC1CCN(Cc2cn(Cc3ccccc3)nc2-c2cc3ccccc3o2)CC1,2.8%,-2.0,?,-5.0,2.5%,?
SMILES,FBPA Giardia inh,Shiga inhibitor,Pf growth 48h,Cycloheximide cs,NS1 function inh,Pf growth 96h
O=C(Nc1ccc(CN2CCOCC2)cc1)c1cc(Br)ccc1Cl,-6.6%,10.4,15.0%,3.0,-10.9%,?
CCOC(=O)C1(CC2CCCCO2)CCN(S(=O)(=O)c2ccc(C)s2)CC1 (stereo not given),4.5%,28.5,?,11.2,0.6%,-7.8%
CCn1c(C)nc2cc(C#N)ccc21,0.3%,0.9,20.3%,4.6,.,34.2%
CCN(CC)CCNc1ncnc2c1sc1nc(N3CCCC3)c3c(c12)CC(C)(C)OC3,-14.1%,-15.4,10.4µM*,-1.6,3.1%,5.2%
N#C/C(=C/c1cccn1-c1cccc(C(=O)O)c1)c1ccc(F)cc1,23.5%,-4.0,-0.1%,-0.7,11.5%,0.0%
N/C(=N\OC(=O)c1cccc(Cn2cc(C(F)(F)F)ccc2=O)c1)c1ccccc1,-1.8%,40.8*,?,32.1*,-3.2%,?
C/C(CC(=O)Nc1ccc2ccccc2c1)=N\NC(=O)c1cnccn1,-7.5%,52.4*,?,28.7*,-2.3%,49.0%
Brc1ccc(-c2nc(N/N=C/c3cccnc3)c3ccccc3n2)cc1,-18.4%,103.4*,.,31.6*,17.7%,?
Cc1onc(-c2ccccc2)c1C(=O)N1CCC(CO)(Cc2ccccc2)CC1,-4.2%,-1.1,-11.2%,15.2,-13.2%,-1.6%
COc1ccc(C2c3ccc(O)cc3Oc3ncn4nc(-c5cccnc5)nc4c32)cc1OC (stereo not given),2.7%,-6.7,5.22µM*,9.4,7.0%,4.15µM*
COc1ccccc1NC(=O)Cc1noc(CSc2n[nH]c(N)n2)n1,3.3%,-9.4,3.7%,-3.6,.,7.0%
O=C(NC1CCCCCC1)c1ccc(CS(=O)Cc2cccc(Cl)c2)o1 (stereo not given),.,8.3,-22.8%,-2.6,-8.8%,?
COC(=O)c1ccc(C(NC(=O)OCc2ccccc2)/C(F)=C/[C@@H](C)C(=O)NC2CCCCC2)cc1 (stereo not given in full),4.8%,.,.,.,.,.
CCC(C)N=CC1=C(O)CC(c2ccccc2)CC1=O (stereo not given),4.5%,29.8,.,7.7,-15.4%,?
CC(C)c1ccc(S(=O)(=O)NCc2ccc3c(c2)OCO3)cc1,1.4%,-3.0,6.5%,-3.4,-19.7%,10.4µM*
Cc1ccc(NCC(=O)N=Nc2c(O)n(C)c3ccccc23)cc1,-15.1%,56.1*,14.3%,15.0*,1.1%,-22.7%
COCCNC(=O)c1cccc(C)c1[N+](=O)[O-],2.6%,-11.7,28.2%,-3.3,2.5%,?
O=C(CCNS(=O)(=O)c1ccccc1)OCC(=O)c1ccc[nH]1,.,.,9.9%,.,.,12.2%
CN(C)C(=S)SCC(=O)Nc1ccc(Cl)cc1Cl,11.9%,109.6*,20.3%,23.5*,-21.8%,17.3%
O=C(Nc1ccccn1)c1ccc(Br)s1,13.3%,.,127.0%,40.2*,-29.9%,4.2%

# Bioassay records as filed in PubChem BioAssay.
